Records with an inconclusive call do not appear. Where a call stands in place of a potency, no number is given. Activity calls are given as the source filed them. The call rests on the fitted dose curve.
Potency means the concentration at half of the fitted maximal effect.

This assay can be described thus: Primary qHTS to identify inhibitors of SARS-CoV-2 cell entry (AID 1645846). Further: nearly all actives have a fitted effect of over 45% in size. Conditions: SARS-CoV-2 pseudovirus cell entry assay, luminescence; activity change, negative = inhibition: at 57.1 µM (top of the series) unless noted; series mostly up to 57.1 µM. In a few lines:
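Inhibition of spike-mediated entry was scored in human ACE2-transfected Expi293F cells. Particles were MLV-pseudotyped with Wuhan-Hu-1 S carrying a 19-aa C-terminal deletion; signal was luciferase after two days, scaled between spike PP and fusion-protein-free PP.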
A general note: In qHTS, concentration-response curves come from the screen itself.
`O=C(O)CCC(=O)c1ccc(-c2ccccc2)cc1`: the Potency entry is “inactive”. `Nc1ccc(S(=O)(=O)Nc2nccs2)cc1`: the activity change, negative = inhibition came out at 4.2%. On the same count and under the same terms, with `CN(Cc1ccc(C(C)(C)C)cc1)Cc1cccc2ccccc12` the figure was 2.25%. With `CCC1Nc2cc(Cl)c(S(N)(=O)=O)cc2S(=O)(=O)N1` (centres undefined), the Potency entry is “inactive”. As to `O=C(NC1CCN(CCc2c[nH]c3ccccc23)CC1)c1ccccc1`, the activity change, negative = inhibition was -25.8%.

In the case of `C=CCc1ccccc1OCC(O)CNC(C)C` (centres undefined), the activity change, negative = inhibition is -22.8%. Take `OC1C(O)C(O)C(O)C(O)C1O` (centres undefined): the activity change, negative = inhibition was -22.4%. The same measure, in the same setting: for `C[N+]1(CC2COC(c3ccccc3)(C3CCCCC3)O2)CCCCC1` (centres undefined) the value was -2.6%. Turning to `CC1(C)[C@H](C(=O)O)N2C(=O)C[C@H]2S1(=O)=O`, the Potency entry was “inactive”. For the molecule `C[C@H](N)[C@H](O)c1cccc(O)c1`, the activity change, negative = inhibition stood at 1.07%.

With `CCOc1cc(N)c(Cl)cc1C(=O)NCC1CN(Cc2ccc(F)cc2)CCO1` (centres undefined), the Potency entry was “inactive”. As to `CSc1ccc(C(=O)c2[nH]c(=O)[nH]c2C)cc1`, the Potency entry was “inactive”. Still for that read-out and setting: with `Cc1ccc2c(Cl)cc(Cl)c(O)c2n1` the entry was “inactive”.

In the case of `CCN(CC)C(=O)N1CCN(C)CC1`, the activity change, negative = inhibition is -24.4%. Take `C[N+]12CCC(CC1)C(OC(=O)C(O)(c1ccccc1)c1ccccc1)C2` (centres undefined): the Potency entry is “inactive”. On to `CC(C)[C@@H]1CC[C@@H](C)CC1=O`, for which the Potency entry was “inactive”. As to `C[N+](C)(C)CCOC(=O)CCC(=O)OCC[N+](C)(C)C`, the Potency entry was “inactive”. Consider `CN(CCCN1c2ccccc2CCc2ccccc21)CC(=O)c1ccc(Cl)cc1`, for which the activity change, negative = inhibition was -5.87%. As to `C[C@@H]1CCN(C(=O)[C@H](CCCN=C(N)N)NS(=O)(=O)c2cccc3c2NC[C@H](C)C3)[C@@H](C(=O)O)C1`, the activity change, negative = inhibition was -11.8%. For the molecule `COC(=O)C1=C(C)NC(C)=C(C(=O)OCCCN2CCC(c3ccccc3)(c3ccccc3)CC2)C1c1cccc([N+](=O)[O-])c1` (centres undefined), the Potency is 8.91 µM (active). As to `CC(=O)N(CC(O)CN(C(C)=O)c1c(I)c(C(=O)NCC(O)CO)c(I)c(C(=O)NCC(O)CO)c1I)c1c(I)c(C(=O)NCC(O)CO)c(I)c(C(=O)NCC(O)CO)c1I` (centres undefined), the Potency result was “inactive”.

As for `CC(O)COc1ccccc1` (centres undefined), the Potency entry is “inactive”. On the same count and under the same terms, with `Cc1nc(C2CCCCC2)c(-c2ccc(S(N)(=O)=O)c(F)c2)o1` the entry was “inactive”. Same read-out and setting: with `CCOC(=O)OCC/C(SC(=O)OCC)=C(\C)N(C=O)Cc1cnc(C)nc1N` the entry was “inactive”. Regarding `COc1ccc(CN(CCN(C)C)c2ncccn2)cc1`, the activity change, negative = inhibition was -19.5%.

With `Cc1cc(O)c(C(C)C)cc1Cl`, the Potency entry was “inactive”. On the same count and under the same terms, for `CCCCC(=O)O[C@]1(C(=O)CO)[C@@H](C)C[C@H]2[C@@H]3CCC4=CC(=O)C=C[C@]4(C)[C@@]3(F)[C@@H](O)C[C@@]21C` the value was “inactive”; for `CCc1cccc2c3c([nH]c12)C(CC)(CC(=O)O)OCC3` (centres undefined), “inactive”. For the molecule `CC(C)c1cc2c(cc1S(=O)(=O)O)[C@@]1(C)CCC[C@@](C)(C(=O)O)[C@@H]1CC2`, the activity change, negative = inhibition is -22.9%. The same measure, in the same setting: with `C[C@]12CC[C@@H]3c4ccc(O)cc4CC[C@H]3[C@@H]1CC[C@@H]2OC(=O)CCC1CCCC1` the figure was -19.7%. Take `c1ccc(CC2=NCCN2)cc1`: the Potency result is “inactive”. With `CCCC(=O)O[C@]1(C(=O)CC)CC[C@H]2[C@@H]3CCC4=CC(=O)CC[C@]4(C)[C@H]3[C@@H](O)C[C@@]21C`, the Potency entry was “inactive”. In the case of `COCCc1ccc(OCC(O)CNC(C)C)cc1` (centres undefined), the activity change, negative = inhibition is -1.24%. For `CC(=O)Nc1ccc(S(=O)(=O)Nc2ccc([N+](=O)[O-])cc2)cc1`, the Potency result is “inactive”. Consider `C#C[C@]1(O)CC[C@H]2[C@@H]3CCC4=CC(=O)CC[C@@H]4[C@H]3CC[C@@]21C`, for which the activity change, negative = inhibition came to 3.31%. For `O=C(c1ccc(F)cc1)C1CCN(CCn2c(=O)[nH]c3ccccc3c2=O)CC1`, the activity change, negative = inhibition is -1.25%. Regarding `c1ccc2[nH]c(-c3cscn3)nc2c1`, the Potency result was “inactive”. Consider `CC(C)Cc1ccc(C(C)C(=O)OCc2ccccn2)cc1` (centres undefined), for which the activity change, negative = inhibition is -13.1%. As for `Cc1cccc(N(C)C(=S)Oc2ccc3c(c2)C2CCC3C2)c1` (centres undefined), the Potency result was “inactive”.
